Source: PubChem BioAssay (Tox21)
Inconclusive results are not listed. Calls of active or inactive are those of the source. Unless noted, calls follow the shape of the dose curve; as a rule, active = well fitted curve in the direction sought with a large enough effect in the repeat runs; inconclusive = weak or mixed curves; inactive = no such curve, though single readings can be large; an effect the other way counts as inactive or inconclusive.

How the values were obtained:
[1] = A CellTox Green Cytotoxicity Assay to monitor cytotoxicity in HEK293 cells - 32 hour (AID 1224881); also: nearly all actives have a fitted effect of over 40% in size
In short: (§1)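 Dead-cell fluorescence measured kinetically: asymmetric cyanine dye, HEK293, 600 cells/well, 5 h settle, 23 nL cpd/DMSO, 37 C, reads 0–40 h every 8 h.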

[2] = A CellTox Green Cytotoxicity Assay to monitor cytotoxicity in HepG2 cells - 0 hour (AID 1224882); also: nearly all actives have a fitted effect of over 35% in size
In short: (§2)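 First, HepG2 cells (600/well) mixed with reagent were plated; second, after 5 h at 37 C they received compounds via pintool; third, fluorescence was measured at 0 h through 40 h at 8 h intervals.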

[3] = A CellTox Green Cytotoxicity Assay to monitor cytotoxicity in HepG2 cells - 32 hour (AID 1224883); also: nearly all actives have a fitted effect of over 50% in size
In short: as §2

[4] = A CellTox Green Cytotoxicity Assay to monitor cytotoxicity in HEK293 cells - 8 hour (AID 1224884); also: nearly all actives have a fitted effect of over 35% in size
In short: as §1

[5] = qHTS RealTime-Glo MT Cell Viability Assay in HepG2 cells - 16 hour (AID 1224885); also: nearly all actives have a fitted effect of over 50% in size
In short: (§3)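 HepG2 suspension premixed with RealTime-Glo reagents is plated at 600 cells per well and left 5 h at 37 C/5% CO2. Compounds in DMSO then go in, and bioluminescence reflecting viable cell number is recorded over 40 h.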

[6] = qHTS RealTime-Glo MT Cell Viability Assay in HEK293 cells - 24 hour (AID 1224886); also: top concentration of the series differs between compounds; nearly all actives have a fitted effect of over 50% in size
In short: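 Reads taken at 0, 8, 16, 24, 32 and 40 h from the same wells. HEK293 cells (600/well) carried RealTime-Glo reagents from seeding, with compound added after a 5 h settle at 37 C.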

[7] = qHTS RealTime-Glo MT Cell Viability Assay in HEK293 cells - 8 hour (AID 1224887); also: top concentration of the series differs between compounds; nearly all actives have a fitted effect of over 50% in size
In short: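 600 HEK293 cells per well, dispensed already mixed with RealTime-Glo MT reagents. Compound dosing came 5 h later. The same wells were read for luminescence at 0, 8, 16, 24, 32 and 40 h of exposure at 37 C.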

[8] = A CellTox Green Cytotoxicity Assay to monitor cytotoxicity in HEK293 cells - 16 hour (AID 1224888); also: nearly all actives have a fitted effect of over 35% in size
In short: as §1

[9] = qHTS RealTime-Glo MT Cell Viability Assay in HepG2 cells - 0 hour (AID 1224889); also: nearly all actives have a fitted effect of over 50% in size
In short: as §3

[10] = A CellTox Green Cytotoxicity Assay to monitor cytotoxicity in HepG2 cells - 8 hour (AID 1224890); also: nearly all actives have a fitted effect of over 45% in size
In short: as §2

[11] = qHTS assay to identify small molecule antagonists of the estrogen receptor alpha (ER-alpha) signaling pathway using the BG1 cell line in the presence of 0.1 nM 17-beta-estradiol - cell viability counter screen (AID 1259241); also: nearly all actives have a fitted effect of over 40% in size
In short: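 Following 5 days in phenol red-free medium with charcoal-stripped serum, VM7Luc4E2 cells received test compounds alongside 0.1 nM 17beta-estradiol (final) at 37C for 22 hr. Live cells were then quantified via protease-substrate fluorescence.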

[12] = qHTS assay to identify small molecule antagonists of the androgen receptor (AR) signaling pathway using the MDA cell line in the presence of 0.5 nM R1881 - cell viability counter screen (AID 1259242); also: nearly all actives have a fitted effect of over 45% in size
In short: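 qHTS format. MDA-kb2 (MMTV-luc, AR/GR responsive) + cpd + 0.5 nM R1881 final, 16 hr 37C/0% CO2 → CellTiter-Fluor 30 min → fluorescence intensity.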

[13] = biological target: Estrogen receptor (Homo sapiens) (UniProt P03372); experiment: qHTS assay to identify small molecule antagonists of the estrogen receptor alpha (ER-alpha) signaling pathway using the BG1 cell line in the presence of 0.1 nM 17-beta-estradiol (AID 1259244); also: nearly all actives have a fitted effect of over 50% in size
Sequence of Estrogen receptor (Homo sapiens) (P03372 whole entry, looked up): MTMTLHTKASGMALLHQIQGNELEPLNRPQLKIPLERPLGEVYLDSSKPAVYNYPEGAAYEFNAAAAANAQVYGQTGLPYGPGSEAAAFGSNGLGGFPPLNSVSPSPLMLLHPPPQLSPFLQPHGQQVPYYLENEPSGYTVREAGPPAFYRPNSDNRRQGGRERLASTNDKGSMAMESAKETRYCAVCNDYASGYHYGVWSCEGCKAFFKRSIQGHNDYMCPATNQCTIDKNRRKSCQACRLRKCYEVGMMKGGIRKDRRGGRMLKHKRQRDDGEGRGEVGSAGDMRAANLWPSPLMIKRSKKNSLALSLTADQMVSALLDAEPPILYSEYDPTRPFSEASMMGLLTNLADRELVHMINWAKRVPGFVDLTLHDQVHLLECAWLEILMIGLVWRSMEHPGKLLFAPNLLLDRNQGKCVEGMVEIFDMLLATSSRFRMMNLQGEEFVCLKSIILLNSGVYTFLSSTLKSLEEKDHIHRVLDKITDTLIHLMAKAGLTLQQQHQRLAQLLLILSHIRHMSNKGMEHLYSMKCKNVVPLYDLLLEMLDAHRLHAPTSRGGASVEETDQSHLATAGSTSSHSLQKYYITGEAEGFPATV
In short: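 Reporter is a stably transfected luciferase under four estrogen responsive elements in VM7Luc4E2 cells expressing native full-length ER-alpha; inhibition of 0.1 nM (final) 17beta-estradiol-driven signal over 22 h is read by luminescence.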

[14] = qHTS assay to identify small molecule HDAC inhibitors (AID 1259364);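 also: wild-type HCT-116 cells with endogenous class I/II HDAC activity; top concentration of the series differs between compounds; nearly all actives have a fitted effect of over 45% in size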
In short: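 Quantitative high-throughput format: overnight-seeded HCT-116 cells got compounds for 2 hr at 37C; HDAC-Glo I/II reagent added, 30 min RT, luminescence measured.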

[15] = qHTS assay to identify small molecule HDAC inhibitors - cell viability counter screen (AID 1259365)
In short: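 HCT-116 wild-type, overnight attachment; 2hr drug exposure, 37C; CellTiter-Glo luminescent ATP readout after 30min RT.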

[16] = qHTS assay to identify small molecule agonists of the sonic hedgehog signaling (Shh) pathway - cell viability counter screen (AID 1259366); also: nearly all actives have a fitted effect of over 50% in size
In short: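 Compounds in DMSO were pin-transferred onto 3T3 Gli1-Luc cells that had settled 4hr; plates then stood 24hr at 37C and 5% CO2. One hour before the end, CellTiter-Fluor was added and fluorescence recorded.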

[17] = qHTS assay to identify small molecule antagonists of the sonic hedgehog signaling (Shh) pathway - cell viability counter screen (AID 1259367); also: nearly all actives have a fitted effect of over 55% in size
In short: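 CellTiter-Fluor signal in conditioned medium-stimulated 3T3 Gli1-Luc cells, 23 hr compound exposure, 37C.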

[18] = qHTS assay to identify small molecule agonists of the sonic hedgehog signaling (Shh) pathway (AID 1259368; calls by dose curve;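 also: NIH/3T3-derived 3T3Gli1-Luc cells carrying a stable Gli1-driven firefly luciferase reporter; series mostly up to about 92 µM; nearly all actives have a fitted effect of over 15% in size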)
In short: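 Quantitative high-throughput format using a Gli1-driven firefly luciferase reporter line derived from NIH/3T3 cells. After a 24 hr compound treatment at 37 C and 5% CO2, luminescence reported Gli1 response element activity.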

[19] = qHTS assay to identify small molecule phospholipidosis (PLD) inducers (AID 1259344; active = well fitted curve in the direction sought with a large enough effect; an effect the other way counts as inactive or inconclusive)
In short: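 Accumulated phospholipid, stained red by LipidTOX during 24 h compound treatment of HepG2 cells at 37 C, is quantified from images as pit number and intensity, normalised per cell using Hoechst-stained nuclei.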

[20] = biological target: Androgen receptor (Homo sapiens) (UniProt P10275); experiment: qHTS assay to identify small molecule antagonists of the androgen receptor (AR) signaling pathway using the MDA cell line in the presence of 0.5 nM R1881 (AID 1259243); also: nearly all actives have a fitted effect of over 50% in size
Sequence of Androgen receptor (Homo sapiens) (P10275 whole entry, looked up): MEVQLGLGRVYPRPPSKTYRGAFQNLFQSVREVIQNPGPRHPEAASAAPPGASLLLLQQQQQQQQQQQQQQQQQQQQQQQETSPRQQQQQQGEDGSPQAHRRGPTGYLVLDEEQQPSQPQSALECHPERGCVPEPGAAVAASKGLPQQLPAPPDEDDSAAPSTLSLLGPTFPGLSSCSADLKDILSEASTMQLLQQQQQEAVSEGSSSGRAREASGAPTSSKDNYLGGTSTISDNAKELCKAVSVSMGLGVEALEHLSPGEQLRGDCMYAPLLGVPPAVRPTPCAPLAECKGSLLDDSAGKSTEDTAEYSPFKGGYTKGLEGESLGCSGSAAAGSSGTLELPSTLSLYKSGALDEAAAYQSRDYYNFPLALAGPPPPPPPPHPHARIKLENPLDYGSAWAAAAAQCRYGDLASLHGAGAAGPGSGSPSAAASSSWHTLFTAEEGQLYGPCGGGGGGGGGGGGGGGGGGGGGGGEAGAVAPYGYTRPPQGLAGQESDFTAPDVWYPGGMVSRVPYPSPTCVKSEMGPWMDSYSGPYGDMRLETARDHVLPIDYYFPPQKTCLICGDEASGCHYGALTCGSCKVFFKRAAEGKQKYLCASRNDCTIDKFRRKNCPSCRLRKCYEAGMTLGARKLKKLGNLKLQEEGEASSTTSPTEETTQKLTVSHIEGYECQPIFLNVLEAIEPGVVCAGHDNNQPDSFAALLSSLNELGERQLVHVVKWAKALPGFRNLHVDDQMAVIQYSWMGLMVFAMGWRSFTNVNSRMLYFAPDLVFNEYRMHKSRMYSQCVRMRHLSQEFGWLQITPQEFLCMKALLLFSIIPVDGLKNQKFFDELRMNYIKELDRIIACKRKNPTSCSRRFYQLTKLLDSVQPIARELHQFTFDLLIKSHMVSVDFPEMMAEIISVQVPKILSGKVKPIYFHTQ
In short: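 Antagonist mode quantitative HTS in MDA-kb2 MMTV-luciferase cells, agonist R1881 at 0.5 nM final, 16 hr exposure at 37C and 0% CO2, luminescent detection.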

Measured: Potency

O=C([O-])c1ccccn1.O=C([O-])c1ccccn1.O=C([O-])c1ccccn1.[Cr+3]
not listed: [19] | [20]
inactive: all other assays above

O=[N+]([O-])O[C@H]1CO[C@H]2[C@@H]1OC[C@H]2O[N+](=O)[O-]
not listed: [15] | [20]
inactive: all other assays above

O=C(N[C@H]1CN2CCC1CC2)c1ccc2c(c1)OCCO2
not listed: [13] | [16] | [19]
inactive: all other assays above

Cc1cccc(C)c1NC1=NCCCS1
not listed: [15] | [20]
inactive: all other assays above

O=C(O)COc1cc(Cl)c(Cl)cc1Cl
not listed: [13] | [19]
inactive: all other assays above

O=C1NC(=O)C(=O)C(=O)N1
not listed: [19] | [20]
inactive: all other assays above

NCCc1cc(O)c(O)cc1O
not listed: [16] | [20]
inactive: all other assays above

CCCC[N+]1(C)[C@@H]2CC(OC(=O)[C@H](CO)c3ccccc3)C[C@H]1[C@@H]1O[C@@H]12 (stereo partly drawn)
not listed: [15] | [20]
inactive: all other assays above
